Results taken from the supplement of paper PMC9492666.

Test system: HCC1937
Assay: relative cell viability, compound + RSL3, vs DMSO (fraction of DMSO control); higher = less growth inhibition
Details: 72 h
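Further: breast cancer cell viability read out with the CCK-8 kit after co-treatment of each compound with the ferroptosis inducer RSL3.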

Row | Structure (SMILES) | relative cell viability
1 | O=C(Nc1ccncc1)c1cc([N+](=O)[O-])ccc1Cl + COC(=O)c1ccc([C@H]2c3[nH]c4ccccc4c3C[C@H](C(=O)OC)N2C(=O)CCl)cc1 [RSL3] | 0.297
2 | O=C(O)c1cc(F)c2nc(N3[C@@H]4CC[C@H]3C[C@@H](OCc3c(-c5ccccc5OC(F)(F)F)noc3C3CC3)C4)sc2c1 [Tropifexor] + COC(=O)c1ccc([C@H]2c3[nH]c4ccccc4c3C[C@H](C(=O)OC)N2C(=O)CCl)cc1 [RSL3] | 0.603
3 | CCC(=O)O[C@]1(C(=O)CCl)[C@@H](C)C[C@H]2[C@@H]3C[C@H](F)C4=CC(=O)C=C[C@]4(C)[C@@]3(F)[C@@H](O)C[C@@]21C [Halobetasol Propionate] + COC(=O)c1ccc([C@H]2c3[nH]c4ccccc4c3C[C@H](C(=O)OC)N2C(=O)CCl)cc1 [RSL3] | 0.393
4 | CC[C@H](C)C(=O)O[C@H]1CCC=C2C=C[C@H](C)[C@H](CC[C@@H]3C[C@@H](O)CC(=O)O3)[C@H]21 [Mevastatin] + COC(=O)c1ccc([C@H]2c3[nH]c4ccccc4c3C[C@H](C(=O)OC)N2C(=O)CCl)cc1 [RSL3] | 0.707
5 | O=C(O)C(O)Cc1ccc(O)c(O)c1 (stereo not given) [Sodium Danshensu] + COC(=O)c1ccc([C@H]2c3[nH]c4ccccc4c3C[C@H](C(=O)OC)N2C(=O)CCl)cc1 [RSL3] | 0.631
6 | CCC(=O)O[C@]1(C(=O)SCF)[C@H](C)C[C@H]2[C@@H]3C[C@H](F)C4=CC(=O)C=C[C@]4(C)[C@@]3(F)[C@@H](O)C[C@@]21C [Fluticasone propionate] + COC(=O)c1ccc([C@H]2c3[nH]c4ccccc4c3C[C@H](C(=O)OC)N2C(=O)CCl)cc1 [RSL3] | 0.751
7 | Cc1nc2ccc(NCc3cccc(C(F)(F)F)c3)cc2n(CCNC(=O)CO)c1=O + COC(=O)c1ccc([C@H]2c3[nH]c4ccccc4c3C[C@H](C(=O)OC)N2C(=O)CCl)cc1 [RSL3] | 0.354
8 | OC[C@H]1O[C@@H](Oc2cc(O)cc(/C=C/c3ccc(O)cc3)c2)[C@H](O)[C@@H](O)[C@@H]1O [Polydatin] + COC(=O)c1ccc([C@H]2c3[nH]c4ccccc4c3C[C@H](C(=O)OC)N2C(=O)CCl)cc1 [RSL3] | 0.749
9 | CN(CCOc1ccc(CC2SC(=O)NC2=O)cc1)c1ccccn1 (stereo not given) [Rosiglitazone] + COC(=O)c1ccc([C@H]2c3[nH]c4ccccc4c3C[C@H](C(=O)OC)N2C(=O)CCl)cc1 [RSL3] | 1.26
10 | N[C@@H](Cc1c[nH]cn1)C(=O)O [histidine] + COC(=O)c1ccc([C@H]2c3[nH]c4ccccc4c3C[C@H](C(=O)OC)N2C(=O)CCl)cc1 [RSL3] | 0.622
11 | CC(C)(O)[C@@H]1Cc2cc3ccc(=O)oc3cc2O1 [marmesin] + COC(=O)c1ccc([C@H]2c3[nH]c4ccccc4c3C[C@H](C(=O)OC)N2C(=O)CCl)cc1 [RSL3] | 0.412
12 | COc1ccc(-c2c[nH]c3nccc(-c4ccsc4)c23)c(OC)c1 + COC(=O)c1ccc([C@H]2c3[nH]c4ccccc4c3C[C@H](C(=O)OC)N2C(=O)CCl)cc1 [RSL3] | 0.403
13 | CCCc1c(-c2ccccc2)[nH]n(-c2ccccn2)c1=O [APX-115 free base] + COC(=O)c1ccc([C@H]2c3[nH]c4ccccc4c3C[C@H](C(=O)OC)N2C(=O)CCl)cc1 [RSL3] | 0.412
14 | O=C(OC(C(F)(F)F)C(F)(F)F)N1CCN(Cc2ccc(C(F)(F)F)cc2N2CCCC2)CC1 + COC(=O)c1ccc([C@H]2c3[nH]c4ccccc4c3C[C@H](C(=O)OC)N2C(=O)CCl)cc1 [RSL3] | 0.928
15 | O=C(NNc1ccccc1)c1ccncc1 [PluriSln 1] + COC(=O)c1ccc([C@H]2c3[nH]c4ccccc4c3C[C@H](C(=O)OC)N2C(=O)CCl)cc1 [RSL3] | 0.418
